Screening data as filed in PubChem.
CYP2C9 act: human CYP2C9 activators, primary screen, biochemical, luminescence | Cytochrome P450 2C9 (Homo sapiens), P11712 | recombinant CYP2C9, luciferin-H conversion; active compounds read high; factor 1 = untreated enzyme, 0 = blocked | 96,000 compounds, 1.4% hits | AID 1024, 2008 | activation factor at 5 µM;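 active = activation factor of 2 or more for CYP2C9 at a 5 µM dose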;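 also: 0 = sulfaphenazole-blocked wells and 1 = vehicle-only wells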
PostGolgi ctrl: growth inhibition of yeast control strain, primary screen, counter-screen for post-Golgi transport modulator project | 98,000 compounds, 5% hits | efflux-deficient yeast background strain, growth absorbance A615, 16 h | inhibition, % at 10 µM
PostGolgi yeast: phenotypic screen on post-Golgi transport, primary screen | post-Golgi transport phenotypic cell assay | inhibition, % at 10 µM | 98,000 compounds, 0.9% hits;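 also: yeast cells grown in 1536-well plates; yeast grown about 18 h at 30C before absorbance read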
CYP2C19 inh: blockers of cytochrome P450 2C19 activity – biochemical, luminescence, ADME assay, primary screen | P33261 | CYP2C19 Supersomes, luciferin-H EGE luminescence, 30 min | inhibition, % at 5 µM | 96,000 compounds, 21% hits;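 active = CYP2C19 inhibition above a set limit at 5 µM in the primary screen, cut at about 50% in these data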;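 also: plate controls were negative control wells for no effect and 2.5 mM tranylcypromine positive control for full effect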
Target sequence (P33261 whole entry, looked up): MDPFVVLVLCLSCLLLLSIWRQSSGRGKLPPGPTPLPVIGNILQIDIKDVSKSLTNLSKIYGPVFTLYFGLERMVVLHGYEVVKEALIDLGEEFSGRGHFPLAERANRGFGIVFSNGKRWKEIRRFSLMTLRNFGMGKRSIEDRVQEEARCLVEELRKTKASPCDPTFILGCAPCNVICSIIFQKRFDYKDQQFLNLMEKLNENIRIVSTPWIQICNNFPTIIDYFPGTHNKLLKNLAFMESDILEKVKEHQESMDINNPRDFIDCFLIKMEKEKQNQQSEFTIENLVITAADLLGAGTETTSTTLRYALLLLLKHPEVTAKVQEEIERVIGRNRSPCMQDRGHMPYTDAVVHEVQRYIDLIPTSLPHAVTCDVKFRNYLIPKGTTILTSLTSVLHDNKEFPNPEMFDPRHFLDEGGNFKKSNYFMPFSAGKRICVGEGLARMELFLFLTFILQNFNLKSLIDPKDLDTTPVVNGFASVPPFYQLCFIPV
CYP2C9 inhib: blockers of cytochrome P450 2C9 activity – biochemical, luminescence, ADME assay, primary screen. P11712. inhibition, % at 5 µM. AID 777, 2007. CYP2C9 Supersomes, luciferin-H conversion. 96,000 compounds, 20% hits;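 active = blocking of liver enzyme CYP2C9 beyond about 50% at 5 µM, limit read from the data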
CYP2C19 activ: human CYP2C19 activators, primary screen, biochemical, luminescence. recombinant CYP2C19, luciferin-H EGE luminescence; active compounds read high; 0 = fully inhibited enzyme, 1 = untreated enzyme. activation factor at 5 µM. 96,000 tested, under 10 active;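 active = activation factor of at least 2 at 5 µM in the primary screen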;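 also: 0 = wells with 2.5 mM tranylcypromine and 1 = vehicle-only wells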
Numbers without * were called inactive; . = no result shown. Rows were chosen to be rich in hits. Some 32% of all compounds tested hit in one or more screens of this group. Rule as the data show it, unless noted: active = inhibition above about 30%; inactive = the rest.

SMILES	CYP2C9 act	PostGolgi ctrl	PostGolgi yeast	CYP2C19 inh	CYP2C9 inhib	CYP2C19 activ
CCCCn1ccc(=O)c2c(C(F)(F)F)nccc21	1.1	8	20	-8	-6	1.1
CC(=O)N1CCC(N(C(=O)Nc2ccc(F)cc2)C2CCCC2)CC1	0.9	7	0	-11	8	1.1
Cc1cc2c(c(=O)n1Cc1cccnc1)C(Cc1ccccc1)C(C#N)=C(N)O2 (configuration not stated)	0.3	5	2	74*	68*	0.3
COc1ccc(OC)c(NC(=O)CSc2nnc(Cn3nnc4ccccc43)n2C)c1	1	15	-4	9	-4	0.9
Cc1ccc(N2C(=O)C(Cl)=C(NCc3ccccc3)C2=O)c(C)c1	0.5	30	-7	51*	53*	0.5
COc1ccc(N(CC(=O)Nc2cc(C)on2)S(=O)(=O)c2ccc(Cl)cc2)cc1	1.1	2	-5	-3	-5	1
O=S(=O)(NCC1CCCO1)c1ccc(Br)s1 (configuration not stated)	1.1	2	6	71*	-15	0.3
COc1ccc(-c2nnn(CC(=O)N(CC(=O)NCCC(C)C)Cc3cccs3)n2)cc1OC	0.5	25	4	43	49	0.6
C=CCNS(=O)(=O)CC12CCC(CC1=O)C2(C)C (configuration not stated)	1	3	-1	6	-4	0.9
Brc1ccc(-c2cnc3n2CCCC3)cc1	1	7	5	50*	-2	0.5
COC(=O)c1ccc(C2C(C#N)=C(N)Oc3cc(C)n(C)c(=O)c32)cc1 (configuration not stated)	0.5	2	-3	18	49	0.8
Cc1ccc2c(c1)nnn2C1CCN(S(=O)(=O)c2ccc(C(=O)N3CC(C)CC(C)C3)cc2)CC1 (configuration not stated)	0.1	17	24	98*	88*	0
Cc1cccc2cc(CN(Cc3cccs3)C3(c4nnnn4C4CCCC4)CCCC3)c(=O)[nH]c12	0.6	3	-6	12	42	0.9
Cc1ccc(C2c3c(oc4ccc(Cl)cc4c3=O)C(=O)N2CCCN2CCOCC2)o1 (configuration not stated)	.	19	-5	.	.	.
COC(=O)N/N=C(\C)c1ccccc1Br	1.1	-1	5	29	-5	0.7
COc1ccc(CNC(=O)c2cccc(N3CCCC3=O)c2)cc1	0.3	-7	-2	72*	71*	0.3
CCOc1ccc(S(=O)(=O)N2Cc3ccccc3CC2C(=O)NCCCn2ccnc2)cc1 (configuration not stated)	0	34*	-4	100*	97*	0
Cn1c(=O)c2c(nc(NCCCN3CCOCC3)n2Cc2ccc(Cl)cc2Cl)n(C)c1=O	0.7	.	.	34	26	0.7
COC(=O)c1cccc(S(=O)(=O)N2CCOCC2)c1	0.9	0	6	4	7	1
CC(=O)Nc1cc(C(=O)OCC(=O)c2ccc(Cl)cc2Cl)ccc1C	2*	-9	-5	34	-102	0.7
COc1ccc(OC)c(NC(=O)C23CC4CC(C2)CC(n2cnc(Br)n2)(C4)C3)c1	2.6*	1	0	72*	-159	0.3
CC(C)(C)OC(=O)NCCc1nnc(SCc2ccc(Cl)cc2)o1	0.5	15	1	25	54*	0.8
Cc1ccccc1CSc1nc2c(c(=O)[nH]1)CCC2	0.4	13	-8	17	63*	0.8
Cn1cnnc1Sc1cc(N2CCN(S(=O)(=O)c3ccc(Cl)c(Cl)c3)CC2)ccc1[N+](=O)[O-]	0.1	-5	8	100*	89*	0
CC(C)CC(=O)Nc1ccccc1N1CCN(C(=O)c2ccccc2)CC1	0.2	8	-1	77*	76*	0.2
SMILES	CYP2C9 act	PostGolgi ctrl	PostGolgi yeast	CYP2C19 inh	CYP2C9 inhib	CYP2C19 activ
Cc1cc(NC(=O)CSc2nc3ccccc3s2)no1	0.7	5	-4	34	26	0.7
CCN1CCN(C(c2ccc(F)cc2)c2nnnn2Cc2cccs2)CC1 (configuration not stated)	1	9	15	33	5	0.7
Nc1nc(-c2cccc(Br)c2)cs1	1	14	4	64*	0	0.4
O=C(O)c1cc([N+](=O)[O-])ccc1C(=O)Nc1ccccc1	1.1	17	4	4	-10	1
COc1nc(-c2cccs2)cc(-c2ccc(C)cc2)c1C#N	0.8	5	1	5	21	1
O=C(c1ccccc1)N1CCN(C(=O)c2cc3ccccc3o2)CC1	0.7	31*	3	41	28	0.6
CCOC(=O)c1sc(-n2[nH]c(C)cc2=O)nc1C	0.7	-4	-4	0	29	1
CCSc1nc2sc3c(c2c(=O)[nH]1)CC(C)(CC)OC3 (configuration not stated)	0.9	8	10	0	12	1
COc1ccc(NC(=O)c2cccc(N3C(=O)NC4CC3(C)Oc3ccccc34)c2)cc1 (configuration not stated)	0.1	7	-5	89*	90*	0.1
CN(C1CCCCC1)S(=O)(=O)c1ccc(NC(=O)c2ccc(Br)o2)cc1	0	35*	-7	94*	98*	0.1
CCC(C)NC(=O)Cc1cn(C)c2ccccc12 (configuration not stated)	1.2	-2	7	60*	-19	0.4
Cc1onc(-c2ccccc2)c1C(=O)Nc1nc(-c2ccccc2)cs1	0.3	34*	-5	70*	72*	0.3
COC(=O)c1cccc(COC(=O)CNC(=O)c2ccco2)c1	0.9	7	3	-5	11	1
CNC(=S)NNC(=O)Cn1ccc(C)n1	1.2	3	8	-8	-23	1.1
Cc1cccc(C)c1NC(=O)Cn1c(=O)n(CCCC(=O)NCc2ccco2)c(=O)c2sccc21	0.2	20	-3	14	78*	0.9
CC(Sc1nnc(-c2cccnc2)n1-c1ccccc1)C(=O)NCc1ccc2c(c1)OCO2 (configuration not stated)	0.1	9	-1	46	91*	0.5
COc1ccc(C(=O)/C=C/Nc2cc(C)on2)cc1	0.6	-3	3	58*	36	0.4
Cc1cccc(/C=c2\s/c(=C\C(=O)C(C)(C)C)[nH]c2=O)c1	1.1	36*	-4	-18	-6	1.2
CN(C)/C=C(\C#N)C(=O)Nc1ccc(F)cc1	1.1	0	2	2	-7	1
CCOC(=O)C1C(=O)NC(C)C1c1ccccc1 (configuration not stated)	1.1	5	20	-22	-8	1.2
CCCCn1c(SCC(=O)NC(=O)NCc2ccco2)nc2cc(S(N)(=O)=O)ccc21	0.8	10	5	8	17	0.9
